Screens (PubChem)
This is a sample that favours compounds with a hit; in the whole collection about 11% have one here.
NS1 inh: qHTS Assay for Inhibitors of Influenza NS1 Protein Function | Potency, µM (highest dose often 46.1 µM) | 270,000 compounds, 0.4% hits; calls by dose curve; also: actives are rising curves; nearly all actives have a fitted effect of over 50% in size
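S. cerevisiae expressing influenza A NS1, grown in glucose, washed, then diluted 1:100 into pH 6.0 -URA galactose medium with 23 nl compound. Growth recovery read as OD600; NS1-free strain serves as control.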
Pf growth 96h: Primary qHTS for delayed death inhibitors of the malarial parasite plastid, 96 hour incubation; AID 504834, 2011; Potency, µM (top dose mostly 28.7 µM), most hits filed as inhibitors; P. falciparum luciferase reporter growth, 96 h; 320,000 compounds, 6.9% hits
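Two parasite generations (96 h, 37 C, 5% CO2) of compound exposure in infected erythrocytes (0.05% parasitemia, 2% hematocrit). Luciferase-reporter P. falciparum; decreased luminescence indicates inhibited growth, aimed at apicoplast-acting delayed death.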
Vaccinia mCherry: qHTS for Stage-Specific Inhibitors of Vaccinia Orthopoxvirus: mCherry Reporter Primary qHTS. 310,000 compounds, 0.63% hits. Vaccinia virus mCherry reporter infection, fluorescence. Potency, µM (top dose mostly 36.5 µM), usual class: inhibitors; calls by dose curve; tested in A549 cells; also: nearly all actives have a fitted effect of over 35% in size
VACV Venus inh: qHTS for Stage-Specific Inhibitors of Vaccinia Orthopoxvirus: Venus Reporter Primary qHTS. AID 720580, 2013. Potency, µM (series often up to 36.5 µM), usual class: inhibitors. 330,000 compounds, 0.46% hits. Vaccinia virus Venus reporter expression, fluorescence; calls by dose curve; tested in A549 cells; also: nearly all actives have a fitted effect of over 30% in size
Pf growth 48h: Primary qHTS for delayed death inhibitors of the malarial parasite plastid, 48 hour incubation | P. falciparum luciferase growth in erythrocytes, 48 h | Potency, µM (top dose mostly 28.7 µM), usual class: inhibitors | 310,000 compounds, 5.9% hits
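In quantitative HTS format, infected erythrocytes bearing luciferase-reporter parasites were treated for a single generation at 37 C. Luminescence after adding detection reagent served as the growth measure.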
HCV inhibitor: qHTS Assay for Inhibitors of Hepatitis C Virus (HCV) | Huh7.5.1 HCVcc-Cre infection, luciferase reporter, 44 h | Potency, µM (doses to about 41.8 µM), usual class: inhibitors | 340,000 compounds, 3.4% hits
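Reporter virus HCVcc-Cre (~0.5 moi) infects cells exposed to compound; seeding density 1,000 cells/well with 4 h settling beforehand. Luminescence, 15 sec read, taken 44 h post-infection following a 15 min RT substrate incubation.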
Large screens that a line does not name were inactive. Unless noted, calls follow the shape of the dose curve; as a rule, active = well fitted inhibition curve with a large enough effect; inconclusive = small, poorly fitted or top-dose-only effect, or another doubt; inactive = no such curve, though single readings can be large or run the other way.

COc1ccc(-c2c(C#CC(C)(C)O)c3ccccc3n2C)cc1	HCV inhibitor inconclusive (no result: NS1 inh, Pf growth 96h, Pf growth 48h)
CCC(=O)Nc1c(C(=O)Nc2cccc(OC)c2)oc2ccccc12	none (no result: Vaccinia mCherry, VACV Venus inh)
Cc1ccccc1N/N=C/c1c(C)nc2ccccn12	Pf growth 96h inconclusive, Pf growth 48h 9.28µM, HCV inhibitor inconclusive (no result: Vaccinia mCherry, VACV Venus inh)
N=c1c(C(=O)NCCc2ccccc2)cc2c(=O)n3ccccc3nc2n1CCCN1CCOCC1	Pf growth 96h inconclusive, Pf growth 48h 2.1µM, HCV inhibitor inconclusive
COc1ccc(-c2cc(C(=O)N3CCCCCC3)c3cc(C)ccc3n2)cc1	Pf growth 96h 13µM, Pf growth 48h inconclusive, HCV inhibitor inconclusive (no result: Vaccinia mCherry, VACV Venus inh)
Cc1ccccc1OC(C)C(=O)NCCNC(=O)C(C)Oc1ccccc1C (stereo not drawn)	none (no result: NS1 inh, Pf growth 96h, Pf growth 48h, HCV inhibitor)
CC(=O)n1cc([C@H]2C=C(C(=O)N3CCN(Cc4ccc5c(c4)OCO5)CC3)O[C@@H](OCc3ccc(CO)cc3)C2)c2ccccc21	Pf growth 96h 3.3µM, VACV Venus inh inconclusive, Pf growth 48h 4.7µM, HCV inhibitor inconclusive
Cc1ccccc1S(=O)c1ccccc1C(=O)O (stereo not drawn)	none
CC(C)C(OC(=O)c1cc2sccc2n1C)C(=O)NCC1CCCO1 (stereo not drawn)	Vaccinia mCherry inconclusive, HCV inhibitor inconclusive (no result: Pf growth 96h)
Cc1ccc2c(c1)C(=O)N1[C@H]3c4cc(Br)ccc4OC[C@@H]3[C@H](c3ccccc3)[C@]1(C)C(=O)N2	VACV Venus inh inconclusive, HCV inhibitor inconclusive (no result: NS1 inh, Pf growth 96h, Pf growth 48h)
Cc1c(C(=O)N(CC(C)C)c2c(N)n(Cc3ccccc3)c(=O)[nH]c2=O)sc2nc3n(c(=O)c12)CCC3	Pf growth 96h inconclusive, Pf growth 48h 8.3µM (no result: NS1 inh)
Cn1c(=NC(=O)c2ccccc2[N+](=O)[O-])sc2cccc(F)c21	none (no result: Vaccinia mCherry, VACV Venus inh)
O=c1c(Cc2c(F)cccc2Cl)c(O)ccn1CCc1c[nH]c2ccccc12	Pf growth 96h 5.22µM, Pf growth 48h inconclusive (no result: Vaccinia mCherry, VACV Venus inh)
CC1CCN(C(=O)c2ccc3c(c2)OCO3)CC1	NS1 inh inconclusive, Pf growth 96h 13µM (no result: Vaccinia mCherry, VACV Venus inh)
CC(C(=O)NCCc1ccc(F)cc1)N1CCN(Cc2ccccc2)CC1 (stereo not drawn)	Pf growth 96h 5.2µM, Pf growth 48h inconclusive (no result: NS1 inh)
CCN1C(=O)/C(=C\c2ccncc2)SC1=Nc1ccc(C)c(C)c1	Pf growth 96h 1.9µM, Pf growth 48h inconclusive
COc1ccnc(CS(=O)c2nc3cc(C(O)(F)F)ccc3[nH]2)c1OC (stereo not drawn)	none
CC(=O)N[C@@H](CC(=O)O)C(=O)N[C@@H](CCC(=O)O)C(=O)O	Pf growth 96h 4.3µM, Pf growth 48h inconclusive (no result: NS1 inh, Vaccinia mCherry, VACV Venus inh, HCV inhibitor)
CC(N)C(O)c1cccc(O)c1 (stereo not drawn)	none (no result: NS1 inh, Pf growth 96h, Pf growth 48h, HCV inhibitor)
O=C(Nc1ccc(S(=O)(=O)N2CCCCC2)cc1)C1CC(=O)N(Cc2ccccc2)C1 (stereo not drawn)	Pf growth 96h inconclusive, Pf growth 48h 13.1µM (no result: NS1 inh)
CNc1nc2c(c(=O)[nH]c(=O)n2C)n1CCCc1ccccc1	none
COCCSc1ccccc1C(=O)Nc1ccc(Br)cc1	none (no result: Vaccinia mCherry, VACV Venus inh)
COC(=O)CSc1nnnn1-c1ccccc1	Pf growth 96h inconclusive (no result: Vaccinia mCherry)
CC1(C)CC(=O)C=C(c2cccs2)C1	none (no result: NS1 inh, Pf growth 96h, Pf growth 48h)
Cc1cc(C)c(CN2CCN(CCCn3ccc(NC(=O)OCc4ccccc4)nc3=O)CC2)c(C)c1	Vaccinia mCherry inconclusive, VACV Venus inh inconclusive, HCV inhibitor 7.9µM (no result: NS1 inh, Pf growth 96h, Pf growth 48h)
Fc1ccc(OCCn2cnc(Cl)c2Cl)cc1	none (no result: Vaccinia mCherry, VACV Venus inh)
CN(C)c1ccc(C(c2ccc(N(C)C)cc2)c2ccc([N+](=O)[O-])cc2)cc1	Pf growth 96h 12µM, Vaccinia mCherry inconclusive
Cc1cccc(C)c1N1CCN(c2ccc3nnc(C(F)(F)F)n3n2)CC1	Pf growth 48h 9.3µM (no result: Pf growth 96h, Vaccinia mCherry)
NC1=NC[C@H](Cc2ccccc2)N1CCc1cc(C(F)(F)F)cc(C(F)(F)F)c1	Pf growth 96h inconclusive, Vaccinia mCherry inconclusive, VACV Venus inh inconclusive, Pf growth 48h 3.3µM
COc1ccc(OCCN2CCN(C(=O)c3ccc(OC(F)F)c(OC)c3)CC2)cc1	HCV inhibitor inconclusive
Cc1ccc(-c2csc(Nc3ccccc3)[n+]2CCc2ccccc2)cc1	Pf growth 96h 2.1µM, Pf growth 48h 12µM (no result: NS1 inh, Vaccinia mCherry, VACV Venus inh)
c1ccc(CC2CCN(Cc3ccccn3)CC2)cc1	Pf growth 48h inconclusive (no result: Vaccinia mCherry, VACV Venus inh)
COc1ccc(N2C(N)=NC(N)=NC2(C)C)cc1	Pf growth 96h inconclusive, Vaccinia mCherry inconclusive, VACV Venus inh 11.2µM, Pf growth 48h 0.0329µM
Oc1c(C(c2ccccc2Cl)N2CCCC2)ccc2cccnc12 (stereo not drawn)	Pf growth 96h inconclusive, Vaccinia mCherry inconclusive, VACV Venus inh inconclusive, HCV inhibitor 10µM
Cc1ccc(C)c(N(C)S(=O)(=O)c2ccc3[nH]cc(C(=O)NCCN4CCOCC4)c(=O)c3c2)c1	Pf growth 48h inconclusive (no result: Pf growth 96h)
Oc1c(C(c2ccc(Cl)cc2)N2CCCC2)cc(Cl)c2cccnc12 (stereo not drawn)	Pf growth 96h 1.9µM, Vaccinia mCherry 13µM, VACV Venus inh inconclusive, Pf growth 48h 3.3µM, HCV inhibitor inconclusive
Oc1ccc(NCc2cccc(OCc3ccccc3)c2)cc1	none
Cc1ccc(/C=N/NC(=O)Cc2ccc(Cl)cc2)c(O)c1	Vaccinia mCherry 22.4µM, VACV Venus inh inconclusive, Pf growth 48h inconclusive, HCV inhibitor inconclusive
COc1ccc(Br)cc1CN(C)CC(=O)Nc1cccc(S(=O)(=O)N2CCCC2)c1	Vaccinia mCherry inconclusive, HCV inhibitor 8.91µM (no result: NS1 inh, Pf growth 96h, Pf growth 48h)
CC1Cc2ccccc2N1CC(=O)Nc1ccc(Cl)c(S(=O)(=O)N(C)C)c1 (stereo not drawn)	Pf growth 48h 9.28µM (no result: NS1 inh)
CCOC(=O)COn1c(=O)c(-c2cccs2)[n+]([O-])c2ccccc21	Pf growth 96h inconclusive
CCOC(=O)c1cccc(NC(=O)c2cc(C)nc3c2c(C)nn3-c2ccc(C)cc2)c1	none (no result: NS1 inh, Pf growth 96h, Pf growth 48h, HCV inhibitor)
CC1(C)Cc2cccc(OCC(=O)NCCc3ccc(S(N)(=O)=O)cc3)c2O1	Pf growth 96h inconclusive (no result: NS1 inh)
Nc1nnc(SCc2ccc(Cl)cc2)s1	VACV Venus inh inconclusive
CN1CCN(C(=O)c2cnn(-c3cccc(F)c3)c2C2CCN(C(=O)OC(C)(C)C)CC2)CC1	none (no result: NS1 inh, Pf growth 96h, Pf growth 48h, HCV inhibitor)
O=C(CSc1nnc(-c2ccc(Br)cc2)o1)N1CCN(C(=O)c2ccco2)CC1	Pf growth 96h inconclusive, Vaccinia mCherry 0.631µM, VACV Venus inh 5.01µM, Pf growth 48h inconclusive, HCV inhibitor inconclusive
CN(Cc1cccc(Cl)c1Cl)C(=O)c1ccccc1SCC(=O)N1CCCC1	HCV inhibitor 22.4µM (no result: NS1 inh, Pf growth 96h, Pf growth 48h)
